Results: PubChem BioAssay (NCI)
Compounds without any hit were thinned out: in the full panel of roughly 79,000, 15% have a hit. Values without a mark were called inactive. Calls of active or inactive are those of the source. Cut-off read from the data, not from the text of the source: active = growth inhibition above about 70%; inactive = the rest.

Experiments:
[1] = NCI Yeast Anticancer Drug Screen. Data for the rad50 strain (AID 155);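 note: 0% = growth of vehicle-only cultures of the same strain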; conditions: S. cerevisiae rad50 strain growth inhibition; at 50.0 µM; active compounds read high
Outline: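 Inhibition values express reduced yeast growth in compound-treated cultures relative to vehicle-treated controls.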

[2] = NCI Yeast Anticancer Drug Screen. Data for the sgs1 mgt1 strain (AID 161);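 note: 0% = growth of cultures given vehicle only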; conditions: S. cerevisiae sgs1 mgt1 strain, at 50.0 µM, active compounds read high
Outline: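 Inhibition of yeast growth, normalised to vehicle-treated controls, is reported for a strain bearing genetic alterations in DNA damage repair.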

[3] = NCI Yeast Anticancer Drug Screen. Data for the cln2 rad14 strain (AID 165);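 note: 0% = growth equal to vehicle treated cultures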; conditions: S. cerevisiae cln2 rad14 strain, at 50.0 µM, active compounds read high
Outline: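 Growth of compound-exposed yeast (cln2 rad14 genotype) measured and expressed as inhibition relative to vehicle.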

[4] = NCI Yeast Anticancer Drug Screen. Data for the bub3 strain (AID 167); conditions: S. cerevisiae bub3 mutant strain, at 50.0 µM, active compounds read high
Outline: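 Steps: expose the mutant yeast strain to compound; grow alongside vehicle-treated cultures; measure growth; express inhibition against the vehicle cultures.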

[5] = NCI Yeast Anticancer Drug Screen. Data for the mlh1 rad18 strain (AID 175); conditions: S. cerevisiae mlh1 rad18 strain growth inhibition; at 50.0 µM; active compounds read high
Outline: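 In this whole-cell yeast screen, a strain with altered DNA damage repair is challenged with compound, and its growth is measured against matched vehicle-treated controls.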

[6] = NCI Yeast Anticancer Drug Screen. Data for the mec2-1 strain (AID 157); conditions: S. cerevisiae mec2-1 strain, at 50.0 µM, active compounds read high
Outline: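 Test agents were screened against the mec2-1 yeast strain, with defined DNA repair or cell cycle alteration. Growth was scored as inhibition against vehicle-only controls.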

Structure (SMILES) | growth inhibition [1] [%] | growth inhibition [2] [%] | growth inhibition [3] [%] | growth inhibition [4] [%] | growth inhibition [5] [%] | growth inhibition [6]
COc1cc(=O)cc2n(c1=O)CCC2 | -8.45 | -13.2 | -28 | 8.5 | -2.25 | 
O=C1c2ccccc2C(=O)N1Cc1ccc(CN2C(=O)c3ccccc3C2=O)cc1 | -9 | -16 | -12.2 | -1.55 | -11.1 | 
CC(=O)OC/C=C1/CC[C@H]2[C@@H]3CCC4=CC(=O)CC[C@]4(C)[C@H]3[C@@H](O)C[C@]12C |  | 8.65 | -31.4 | 13.4 | 26.9 | -4.25%
Nc1ncnc2c1ncn2C1CC(O)C(COP(=O)(O)O)O1 (stereo not given) |  | 0.85 | -23.4 | 0.45 | 4.7 | -4.65%
N#Cc1cccc(C2SCc3nc4ccccc4n32)c1 (stereo not given) |  | 25.9 | 23.1 | 4.8 | 18.1 | -8.9%
CC(C)(C)NC(=O)Oc1ccc(Br)cc1Br |  | 18.6 | -14.2 | 9.75 | 21.2 | 14.4%
COc1nc2ccccc2nc1OC |  | -5.5 | -14.8 | 4.45 | 4 | -8.75%
CC(=O)C1CN(C)CCC1=O (stereo not given) |  | -19.8 | -11.2 | -13.7 | 16.9 | -4.55%
CCCCCCCCCCCCCCCCCN(C)C(=O)OCC |  | -55.5 | -114 | -7.15 | -30.8 | 
CCOC(=O)C1=C(NC(=O)C(c2ccccc2)c2ccccc2)OCC1 |  | 5.05 | -48.5 | -13.3 | 7.85 | 4.75%
CC(=O)c1c2c(cc3c1CC1(C3)Cc3cc4c(c(C(C)=O)c3C1)CCC4)CCC2 |  | -4 | -5.45 | -3.35 | -30.6 | -31.4%
NNC(=O)CSc1ncnc2nc[nH]c12 |  | 0.55 | -3 | 9.65 | -0.5 | 9.8%
Nc1ccc(S(=O)(=O)Nc2ccccn2)cc1 |  | -13.1 | -41.4 | -20.2 | -17.4 | 8.55%
O=C(O)c1ccc(OCCOc2ccccc2)c(Cl)c1 |  | 61.3 | 40.2 | 63.6 | 61 | 74.8% (active)
COc1cccc(Cc2c3cc(OC)ccc3cc[n+]2C)c1 |  | 34.2 | 27.7 | 59 | 52.7 | 10.8%
O=C(c1no[n+]([O-])c1C(=O)c1csc2ccccc12)c1csc2ccccc12 |  | -31.9 |  | -10.3 | -0.25 | -2.2%
CC(=O)OCC1OC(n2nnc3c(=O)n(C)c(=O)[nH]c32)C(OC(C)=O)C(OC(C)=O)C1OC(C)=O (stereo not given) |  | 13.8 | 4 | 8.9 | 29.4 | 
Cc1ccc(S(=O)(=O)OCOS(=O)(=O)c2ccc(C)cc2)cc1 |  | 4.95 | 3.15 | -34.4 | -25.2 | 22.2%
NS(=O)(=O)c1ccc(NC(=O)Nc2ccccc2F)cc1 |  | -28.4 | -13.2 | 1.15 | 12.6 | -6.85%
CC(=N\N=C(N)N)/C(N=Nc1ccc(S(N)(=O)=O)cc1)=N\N=C(N)N |  | 19.4 | -45.6 | -0.55 | 21.3 | 5.55%
O=C(Oc1ccc2c(c1)CCN2C(=O)c1cc2c(cc1[N+](=O)[O-])OCO2)c1ccc2c(c1)OCO2 |  | -2.3 | 5.7 | -4.8 | 11.2 | 7.2%

Structure (SMILES) | growth inhibition [1] [%] | growth inhibition [2] [%] | growth inhibition [3] [%] | growth inhibition [4] [%] | growth inhibition [5] [%] | growth inhibition [6]
COC(=O)C(C)C1Sc2ccccc2NC1=O (stereo not given) |  | -17.3 | -4 | -16.6 | 2.6 | 1.85%
Oc1ccc2c(c1)OCC(O)(c1ccccc1O)C2 (stereo not given) |  | 6.3 | 7.95 | 23.2 | 15.3 | -1.95%
O=C1CCCC1CC(CN1CCOCC1)Sc1nnnn1-c1ccccc1 (stereo not given) |  | 17.1 | -16.6 | 25.2 | -45.8 | -3.5%
COc1ccc(/C=C/[n+]2ccccc2)cc1OC |  | 4.05 | -14.2 | 10.7 | -3.85 | 4.85%
NC(=O)c1ccc(S(=O)(=NS(=O)(=O)c2ccccc2)c2ccc(C(N)=O)cc2)cc1 |  | -11.8 | -62.8 | -25.6 | -1.6 | -8.4%
Cc1onc(-c2ccccc2)c1NC(=O)OC(C)c1cccnc1 (stereo not given) |  | 3.7 | 4.9 | 18.1 | 3.55 | -22.9%
CCC1CCC(OC(=O)Nc2cccc3ccccc23)CC1 (stereo not given) |  | -5.35 | 3.7 | 4.85 | -10.4 | -26.1%
CCCCCCCCCCCC(=O)N(CCOC(=O)c1ccccc1)CCc1ccccc1 |  | 16.6 | 19.2 | -3.2 | 24.5 | 9.45%
CCOC(=O)CCC(=O)C(=O)OCC |  | 13.2 | 20.9 | 1.4 | 20.1 | -24.8%
CC(NC(=O)NCCCl)C1CC1 (stereo not given) |  | -4.75 |  | -14.4 | -0.8 | 0%
CCOC(=O)c1c(C(=O)Nc2ccccc2)c(-c2ccccc2)n(NC(N)=O)c1C |  | 0.5 | -2.4 | 0.85 |  | 5.95%
CC(C)(CO)NC(=O)c1cccs1 |  | 1.45 | 12.7 | -4.35 | -20 | 5.15%
CCOC(=O)/C(=C\c1ccc(OCc2ccccc2)c(OC)c1)C(=O)c1ccccc1 |  | 8.3 | -5.15 | -13.4 | -15.3 | -9.55%
C(=C(c1ccccc1)c1ccccc1)N1CCOCC1 |  | 4.7 | -52 | -20.1 | 1.2 | -5.5%
CCCCN(CCCC)c1c([N+](=O)[O-])c(=O)nc2ccccn12 |  | 5.7 | 11.7 | 11.2 | 37.9 | -3.35%
O=C(Oc1ccccc1)C(c1ccccc1)c1ccccc1 |  | 7.95 | -59.7 | 16.7 | -10.5 | 0.7%
CC(OC(=O)CC(c1ccccc1)N1CCCCC1)c1ccccc1 (stereo not given) |  | 41.1 | 5.3 | 57.5 | 33.9 | 1.3%
CC(NC(=O)C(C)(C)C)c1ccc(-c2ccccc2)cc1 (stereo not given) |  | 9.2 | 12.6 | 2 | 10.8 | 29.6%
CCC(C(=O)c1cccs1)C(O)(C(F)(F)F)C(F)(F)F (stereo not given) |  | -28.4 | -83.2 | -31.4 | 22.9 | 4.6%
Cc1nc2sccn2c1C(=O)NC(=O)Nc1ccc(Cl)cc1 |  | -2.75 | 5.45 | -9.8 | -16.1 | -14.8%
COCCCOC(=O)COc1ccccc1 |  | -8.65 | -12.8 | 11.9 | -13.5 | -45.5%
